Test results: PubChem BioAssay (NCATS)
Records with an inconclusive call do not appear. Calls of active or inactive are those of the source. Unless noted, calls follow the shape of the dose curve; as a rule, active = well fitted curve in the direction sought with a large enough effect; inconclusive = small, poorly fitted or top-dose-only effect, or another doubt; inactive = no such curve, though single readings can be large; an effect the other way counts as inactive or inconclusive.

Legend:
[1] = target: Lysosomal acid glucosylceramidase (Homo sapiens) (UniProt P04062); assay: Glucocerebrosidase-p2 (AID 348; in the data active = potency below about 10 µM; also: potency is read from the fitted curve at half-maximal effect); conditions: purified GBA, blue fluorogenic substrate, 40 min
Sequence of Lysosomal acid glucosylceramidase (Homo sapiens) (P04062 whole entry, looked up): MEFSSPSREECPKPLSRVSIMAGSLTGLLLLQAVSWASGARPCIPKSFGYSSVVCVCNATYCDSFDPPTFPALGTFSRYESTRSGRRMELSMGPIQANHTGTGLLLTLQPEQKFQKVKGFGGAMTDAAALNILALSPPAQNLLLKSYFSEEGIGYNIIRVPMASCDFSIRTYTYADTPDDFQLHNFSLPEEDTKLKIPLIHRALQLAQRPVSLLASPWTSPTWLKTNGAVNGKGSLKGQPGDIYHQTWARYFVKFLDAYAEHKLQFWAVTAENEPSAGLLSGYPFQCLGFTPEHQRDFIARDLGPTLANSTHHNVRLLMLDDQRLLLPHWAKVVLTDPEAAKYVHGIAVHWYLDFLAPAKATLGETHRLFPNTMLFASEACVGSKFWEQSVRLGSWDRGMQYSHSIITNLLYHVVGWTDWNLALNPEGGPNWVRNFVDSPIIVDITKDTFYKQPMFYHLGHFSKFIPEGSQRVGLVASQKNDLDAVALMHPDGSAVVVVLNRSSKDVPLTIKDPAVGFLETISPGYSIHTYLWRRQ
In short: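 Compounds titrated from 0.6 nM upwards against 0.2 nM enzyme in pH 5.9 citric acid/KH2PO4, taurocholate, tween-20; blue fluorogenic substrate 80 uM, 40 min room temperature, stopped and read Ex 365/Em 440 for AC50.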

[2] = AP1 Signaling Pathway (AID 357; active = well fitted curve in either direction with a large enough effect, not every such curve was filed as active; also: % is scaled to controls: 0 for no effect and ±100 for the full control effect); conditions: ME-180 AP-1-bla reporter, EGF-induced, beta-lactamase ratio, 5 h; at 7.69 µM (top of the series) unless noted
In short: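 ME-180 cells with beta-lactamase reporter under AP-1 response element, stimulated with EC50 EGF; compounds tested in titration series, 5 h at 37 °C. CCF4 substrate added 2.5 h at room temperature; 460/530 nm emission ratio gave %activity and AC50.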

[3] = target: Cytochrome P450 1A2 (Homo sapiens) (UniProt P05177); assay: p450-cyp1a2 (AID 410; calls by dose curve; also: potency is read from the fitted curve at half-maximal effect); conditions: recombinant CYP1A2, luciferin-ME demethylation, luminescence; series mostly up to 57 µM
Sequence of Cytochrome P450 1A2 (Homo sapiens) (P05177 whole entry, looked up): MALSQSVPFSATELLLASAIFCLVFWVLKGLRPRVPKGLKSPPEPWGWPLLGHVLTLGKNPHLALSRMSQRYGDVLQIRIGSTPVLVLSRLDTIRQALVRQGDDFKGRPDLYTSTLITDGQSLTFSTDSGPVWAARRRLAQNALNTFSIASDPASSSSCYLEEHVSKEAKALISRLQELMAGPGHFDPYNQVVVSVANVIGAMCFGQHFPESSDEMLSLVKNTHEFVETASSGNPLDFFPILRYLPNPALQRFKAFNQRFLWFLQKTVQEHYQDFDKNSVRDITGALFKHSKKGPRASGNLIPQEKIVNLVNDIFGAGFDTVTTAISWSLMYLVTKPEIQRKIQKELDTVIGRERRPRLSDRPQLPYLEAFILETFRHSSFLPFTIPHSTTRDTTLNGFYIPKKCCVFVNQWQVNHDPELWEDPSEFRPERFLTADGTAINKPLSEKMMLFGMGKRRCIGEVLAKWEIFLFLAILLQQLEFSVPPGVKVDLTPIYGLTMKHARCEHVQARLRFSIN
In short: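 Luminescent readout of luciferin formed from Luciferin-ME by human CYP1A2; data normalized against complete inhibition by 57 uM furafylline. Enzyme 20nM, substrate 100uM at Km, 100mM KPO4 buffer, 60 min reaction at room temperature.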

[4] = NFAT Signaling Pathway (AID 444; active = well fitted curve in either direction with a large enough effect, not every such curve was filed as active;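 also: carbachol stimulus at about its EC50 of 1 µM final; % is scaled to controls: 0 for no effect and ±100 for the full control effect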); conditions: Jurkat NFAT-bla M1, carbachol, beta-lactamase ratio, 5 h; at 7.69 µM (top of the series) unless noted
In short: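 Jurkat cells carrying an NFAT-driven β-lactamase reporter and co-transfected muscarinic M1 receptor were treated with compound plus carbachol (1 uM final, an EC50 level) for 5 h at 37 °C. CCF4 loading followed for 1 h at RT; 460/530 nm ratio gave %activity.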

[5] = Stat Signaling Pathway (AID 446; active = well fitted curve in either direction with a large enough effect, not every such curve was filed as active;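 also: ME-180 cervical cancer cells given 40 pM IL-6 alongside compound; SIE-controlled beta-lactamase reporter measured as 460/530 nm FRET emission ratio; % is scaled to controls: 0 for no effect and ±100 for the full control effect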); conditions: ME-180 SIE beta-lactamase reporter, IL-6 stimulated, 5 h; at 7.69 µM (top of the series) unless noted
In short: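 Screening format detects activators and inhibitors alike: ME-180 SIE-bla cells stimulated at 40 pM IL-6 for 5 hrs with compound, then dual-emission beta-lactamase read at 405 nm excitation.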

[6] = target: Glucocorticoid receptor (Homo sapiens) (UniProt P04150); assay: GR-GFP Redistribution (AID 450;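 active = compounds whose dose series gives a full or clear partial fitted curve of increased nuclear translocation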; also: potency is read from the fitted curve at half-maximal effect); conditions: U2OS GR-GFP nuclear translocation, laser cytometry, 2 h
Sequence of Glucocorticoid receptor (Homo sapiens) (P04150 whole entry, looked up, the tested form may be a part): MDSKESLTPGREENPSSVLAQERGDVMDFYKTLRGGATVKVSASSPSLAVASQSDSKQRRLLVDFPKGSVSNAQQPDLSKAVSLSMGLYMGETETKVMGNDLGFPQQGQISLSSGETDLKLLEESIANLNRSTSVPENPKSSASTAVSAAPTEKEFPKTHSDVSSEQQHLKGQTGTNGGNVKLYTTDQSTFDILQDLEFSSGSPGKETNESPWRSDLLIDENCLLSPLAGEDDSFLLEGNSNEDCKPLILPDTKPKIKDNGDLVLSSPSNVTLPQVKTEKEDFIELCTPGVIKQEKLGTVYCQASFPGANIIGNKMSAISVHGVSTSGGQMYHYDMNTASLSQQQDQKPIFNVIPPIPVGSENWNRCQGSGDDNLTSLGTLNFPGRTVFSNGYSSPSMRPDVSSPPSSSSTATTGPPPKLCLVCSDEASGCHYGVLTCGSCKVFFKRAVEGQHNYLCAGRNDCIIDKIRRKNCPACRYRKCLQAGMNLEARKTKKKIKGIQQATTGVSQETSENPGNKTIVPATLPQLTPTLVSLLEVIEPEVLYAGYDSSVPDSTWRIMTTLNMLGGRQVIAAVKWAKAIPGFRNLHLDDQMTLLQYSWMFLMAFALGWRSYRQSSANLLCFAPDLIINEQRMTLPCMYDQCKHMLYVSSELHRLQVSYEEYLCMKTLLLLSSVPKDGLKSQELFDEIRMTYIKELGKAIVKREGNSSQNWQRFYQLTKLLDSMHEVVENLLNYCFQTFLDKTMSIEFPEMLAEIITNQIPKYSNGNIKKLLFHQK

[7] = target: Glucocorticoid receptor (Homo sapiens) (UniProt P04150); assay: GR-EFC Redistribution (AID 451; calls by dose curve; also: potency is read from the fitted curve at half-maximal effect); conditions: CHO-K1 GR-EFC translocation, beta-gal luminescence, 2 h
In short: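 CHO-K1 cells stably expressing nuclear-localized β-gal enzyme acceptor and GR fused C-terminally to the enzyme donor fragment; ligand-driven nuclear translocation restores β-gal by complementation. Compounds titrated up to 46 uM final, 2 h at 37 °C; luminescence read.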

[8] = target: Mitogen-activated protein kinase 10 (Mus musculus) (UniProt Q61831); assay: JNK3 AlphaScreen Assay (AID 530; active = well fitted curve in either direction with a large enough effect, not every such curve was filed as active;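 also: kinase came from lysate of stimulated human HepG2 cells; signal reports phosphorylation of biotinylated GST-cJun 1-79 at Ser73 with 10 µM ATP; % is scaled to controls: 0 for no effect and ±100 for the full control effect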); conditions: JNK3 lysate, c-Jun phosphorylation; series mostly up to 57.1 µM
In short: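 Inhibitors reduce antibody binding to phosphorylated biotin-cJun, lowering AlphaScreen luminescence. Lysates from HepG2 cells pre-activated by IL-1beta plus TNF-alpha supplied JNK3; compounds were titrated.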

[9] = target: Cytochrome P450 3A4 (Homo sapiens) (UniProt P08684); assay: qHTS Assay for Activators of Cytochrome P450 3A4 (AID 885); conditions: recombinant CYP3A4, Luciferin-PPXE luminescence, 60 min; series mostly up to 57.1 µM; also: nearly all actives have a fitted effect of over 65% in size
Sequence of Cytochrome P450 3A4 (Homo sapiens) (P08684 whole entry, looked up): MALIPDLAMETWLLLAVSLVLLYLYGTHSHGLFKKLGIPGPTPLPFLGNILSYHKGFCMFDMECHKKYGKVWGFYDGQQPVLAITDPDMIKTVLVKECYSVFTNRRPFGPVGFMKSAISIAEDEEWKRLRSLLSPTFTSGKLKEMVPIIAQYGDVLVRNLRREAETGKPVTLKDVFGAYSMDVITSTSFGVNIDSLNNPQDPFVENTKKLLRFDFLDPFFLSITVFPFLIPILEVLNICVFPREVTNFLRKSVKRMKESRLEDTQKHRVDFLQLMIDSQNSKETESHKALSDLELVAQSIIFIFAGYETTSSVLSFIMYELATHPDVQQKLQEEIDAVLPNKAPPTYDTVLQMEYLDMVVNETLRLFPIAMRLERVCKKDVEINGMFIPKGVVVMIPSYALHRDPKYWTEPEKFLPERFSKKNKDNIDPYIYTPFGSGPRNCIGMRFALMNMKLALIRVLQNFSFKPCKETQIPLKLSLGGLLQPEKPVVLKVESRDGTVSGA
In short: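 Steps: enzyme/substrate mix dispensed; compound added, 10 min RT; NADPH regeneration solution added, 60 min RT; luciferin detection buffer stops reaction; 20 min later luminescence measured.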

[10] = Confirmation and Secondary Assay for Modulators of Hemoglobin Beta Chain Splicing at IVS2 654 locus (AID 910); conditions: HeLa EGFP-654 splicing reporter, GFP fluorescence, 48 h; series mostly up to 38.3 µM;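 also: per-well total GFP intensity by laser scanning cytometry after 2-day treatment; % of control where 0% means no effect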
In short: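 HeLa cells stably carrying EGFP interrupted by mutant beta-globin IVS2-654 intron (CMV-driven) were treated with compound for 2 days at 37C; corrected splicing was scored as total peak GFP intensity per well (488 nm excitation, 500-520 nm emission).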

[11] = Confirmation and Secondary Assay for Modulators of Hemoglobin Beta Chain Splicing at IVS2 705 locus (AID 930); conditions: HeLa EGFP-705 splicing reporter, GFP fluorescence, 48 h; series mostly up to 38.3 µM;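 also: HeLa cells stably expressing the EGFP-705 splicing reporter; GFP fluorescence per well restored by corrected splicing of the IVS2-705 intron in EGFP; % of control where 0% means no effect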
In short: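 Assay measures total GFP intensity per well in HeLa EGFP-705 cells after 2 days with compound; mis-splicing normally truncates EGFP, so fluorescence indicates corrected splicing.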

[12] = qHTS Assay for Lipid Storage Modulators (AID 1519; calls by dose curve); conditions: Drosophila S3 cells, BODIPY lipid droplet/cell ratio, laser cytometry, cells loaded with oleic acid; for activity change, negative = inhibition: at 57.5 µM (top of the series)
In short: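 Cells seeded at 5,000 per well were treated with compounds over a concentration series and loaded with oleic acid (400 uM, as added). Lipid droplet fluorescence (488 nm excitation, 500-530 nm channel) was read by laser-scanning cytometry and normalized to 20 uM Triacsin C.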

[13] = target: Ubiquitin carboxyl-terminal hydrolase 1 (Homo sapiens) (UniProt O94782); assay: Inhibitors of USP1/UAF1: Pilot qHTS (AID 504865); conditions: purified USP1/UAF1, Ub-rhodamine cleavage fluorescence; series mostly up to 54.9 µM;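 also: rhodamine fluorescence freed from ubiquitin-rhodamine substrate followed over time; top concentration of the series differs between compounds; % is scaled to controls: 0 for no effect and ±100 for the full control effect; nearly all actives have a fitted effect of over 35% in size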
Sequence of Ubiquitin carboxyl-terminal hydrolase 1 (Homo sapiens) (O94782 whole entry, looked up): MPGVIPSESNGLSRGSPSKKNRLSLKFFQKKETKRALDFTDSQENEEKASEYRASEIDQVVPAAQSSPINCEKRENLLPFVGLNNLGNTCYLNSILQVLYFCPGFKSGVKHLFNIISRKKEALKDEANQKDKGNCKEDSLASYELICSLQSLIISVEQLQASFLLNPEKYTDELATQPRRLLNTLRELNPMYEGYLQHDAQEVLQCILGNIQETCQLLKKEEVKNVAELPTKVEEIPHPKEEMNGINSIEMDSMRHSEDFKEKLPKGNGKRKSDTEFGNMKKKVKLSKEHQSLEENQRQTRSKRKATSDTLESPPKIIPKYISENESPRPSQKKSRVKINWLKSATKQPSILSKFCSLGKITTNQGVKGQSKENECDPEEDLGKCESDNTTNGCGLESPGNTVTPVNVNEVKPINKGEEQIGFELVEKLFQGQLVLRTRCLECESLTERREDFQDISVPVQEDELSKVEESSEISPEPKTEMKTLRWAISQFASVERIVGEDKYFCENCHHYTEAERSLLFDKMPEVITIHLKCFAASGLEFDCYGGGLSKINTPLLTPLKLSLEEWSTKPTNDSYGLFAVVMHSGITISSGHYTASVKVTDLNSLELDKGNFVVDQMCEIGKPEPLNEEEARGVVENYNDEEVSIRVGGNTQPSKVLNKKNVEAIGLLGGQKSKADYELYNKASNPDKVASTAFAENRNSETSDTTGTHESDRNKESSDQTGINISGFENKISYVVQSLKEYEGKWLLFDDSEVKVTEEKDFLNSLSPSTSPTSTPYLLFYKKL
In short: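 USP1/UAF1 complex at 1 nM preincubated 15 min at room temperature with compound, then Ub-Rho substrate added at 150 nM final. Fluorescence (480/540 nm) read kinetically in 50 mM HEPES pH 7.8, 0.5 mM EDTA, 1 mM TCEP, 0.1 mg/ml BSA, 0.01% Tween-20.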

[14] = Primary qHTS for small molecule stabilizers of the endoplasmic reticulum resident proteome: Secreted ER Calcium Modulated Protein (SERCaMP) assay (AID 1508630); conditions: SH-SY5Y GLuc-SERCaMP (Gaussia luciferase released on ER calcium loss) secretion, thapsigargin, luminescence; series mostly up to 38.4 µM; also: % is scaled to controls: 0 for no effect and ±100 for the full control effect
In short: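 GLuc-SERCaMP-expressing SH-SY5Y cells, pretreated 16 h with compound, are challenged with thapsigargin to empty ER calcium stores; after 4 h, coelenterazine is added directly to the medium and luminescence is imaged.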

[15] = target: 3',5'-cyclic-AMP phosphodiesterase 4B (Homo sapiens) (UniProt Q07343); assay: qHTS Assay for Inhibitors of PDE-IV (AID 607; active = well fitted activation curve with a large enough effect in the main read-out, with a control signal flat, not every such curve was filed as active; also: % of control where 0% means no effect); conditions: HEK293 ACTOne CNG channel cells, membrane potential fluorescence; series mostly up to 22.9 µM
Sequence of 3',5'-cyclic-AMP phosphodiesterase 4B (Homo sapiens) (Q07343 whole entry, looked up): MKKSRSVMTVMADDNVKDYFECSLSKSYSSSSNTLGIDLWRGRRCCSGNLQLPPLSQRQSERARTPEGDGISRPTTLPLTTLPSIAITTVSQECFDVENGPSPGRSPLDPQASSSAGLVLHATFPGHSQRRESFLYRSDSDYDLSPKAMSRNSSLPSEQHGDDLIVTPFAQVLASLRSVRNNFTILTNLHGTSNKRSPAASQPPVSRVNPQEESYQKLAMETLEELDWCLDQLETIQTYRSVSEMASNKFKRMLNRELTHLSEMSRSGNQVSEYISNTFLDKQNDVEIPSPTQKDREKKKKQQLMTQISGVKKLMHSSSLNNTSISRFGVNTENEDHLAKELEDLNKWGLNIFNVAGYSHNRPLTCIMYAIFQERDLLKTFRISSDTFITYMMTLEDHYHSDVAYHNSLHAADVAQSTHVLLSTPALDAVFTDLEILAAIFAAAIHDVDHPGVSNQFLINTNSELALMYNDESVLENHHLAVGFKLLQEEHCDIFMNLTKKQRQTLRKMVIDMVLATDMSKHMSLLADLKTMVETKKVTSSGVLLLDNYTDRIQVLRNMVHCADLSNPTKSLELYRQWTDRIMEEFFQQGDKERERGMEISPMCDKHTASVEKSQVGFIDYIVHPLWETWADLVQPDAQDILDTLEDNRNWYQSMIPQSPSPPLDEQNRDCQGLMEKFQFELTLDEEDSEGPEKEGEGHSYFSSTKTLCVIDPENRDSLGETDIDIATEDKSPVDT
In short: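 The readout is membrane depolarisation from a cAMP-sensing CNG channel, detected with a potential dye at ex 535/em 590. Cells were HEK293-derived (endogenous PDE-IV) at 1000 cells/well, titrated up to 22.9 uM final.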

[16] = target: Cytochrome P450 2C19 (Homo sapiens) (UniProt P33261); assay: qHTS Assay for Inhibitors and Substrates of Cytochrome P450 2C19 (AID 899); conditions: recombinant CYP2C19, luciferin-H EGE luminescence; series mostly up to 57.1 µM; also: potency is read from the fitted curve at half-maximal effect; nearly all actives have a fitted effect of over 60% in size
Sequence of Cytochrome P450 2C19 (Homo sapiens) (P33261 whole entry, looked up): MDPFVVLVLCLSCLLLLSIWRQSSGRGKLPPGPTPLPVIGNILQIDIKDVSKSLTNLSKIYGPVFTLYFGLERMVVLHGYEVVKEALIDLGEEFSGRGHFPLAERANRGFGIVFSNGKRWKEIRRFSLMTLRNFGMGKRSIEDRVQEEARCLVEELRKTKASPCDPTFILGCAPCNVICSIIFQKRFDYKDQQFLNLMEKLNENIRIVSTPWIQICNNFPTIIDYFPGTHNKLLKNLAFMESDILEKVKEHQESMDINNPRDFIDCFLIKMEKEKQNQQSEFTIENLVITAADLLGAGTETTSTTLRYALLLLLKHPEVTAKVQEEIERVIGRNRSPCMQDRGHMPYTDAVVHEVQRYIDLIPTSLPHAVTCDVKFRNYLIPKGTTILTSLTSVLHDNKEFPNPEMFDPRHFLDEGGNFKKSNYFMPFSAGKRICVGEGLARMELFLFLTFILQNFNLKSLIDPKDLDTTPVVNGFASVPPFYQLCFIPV
In short: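 Human CYP2C19 (5nM) with Luciferin-H EGE at 10uM (its KM) in 50mM KPO4 was preincubated with compound for 10 min at 37C. NADPH regeneration started a 60 min 37C reaction. Luciferin was read by luminescence, normalized to 57uM ketoconazole.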

[17] = target: Cytochrome P450 2C9 (Homo sapiens) (UniProt P11712); assay: qHTS Assay for Inhibitors and Substrates of Cytochrome P450 2C9 (AID 883); conditions: recombinant CYP2C9, luciferin-H luminescence, 60 min; series mostly up to 57.1 µM; also: % is scaled to controls: 0 for no effect and ±100 for the full control effect; nearly all actives have a fitted effect of over 60% in size
Sequence of Cytochrome P450 2C9 (Homo sapiens) (P11712 whole entry, looked up): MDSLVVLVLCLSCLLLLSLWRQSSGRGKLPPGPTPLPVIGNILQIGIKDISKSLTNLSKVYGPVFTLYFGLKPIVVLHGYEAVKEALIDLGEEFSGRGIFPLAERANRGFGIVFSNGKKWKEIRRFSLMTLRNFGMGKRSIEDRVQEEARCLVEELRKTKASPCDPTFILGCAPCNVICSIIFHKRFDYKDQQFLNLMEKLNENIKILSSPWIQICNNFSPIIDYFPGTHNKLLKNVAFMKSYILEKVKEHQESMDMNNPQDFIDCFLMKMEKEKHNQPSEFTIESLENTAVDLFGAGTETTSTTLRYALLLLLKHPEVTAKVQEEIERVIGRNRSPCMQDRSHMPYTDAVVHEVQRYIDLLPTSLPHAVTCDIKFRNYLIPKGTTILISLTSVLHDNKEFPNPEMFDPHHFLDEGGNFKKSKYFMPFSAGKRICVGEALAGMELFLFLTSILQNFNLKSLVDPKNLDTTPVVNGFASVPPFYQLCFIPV
In short: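 Human CYP2C9 (10nM) hydroxylated Luciferin-H (100uM, at its KM) to luciferin in 25mM KPO4. Compound was preincubated 10 min at 37C, then NADPH regeneration started a 60 min reaction at 37C. Luminescence was read after detection reagent, normalized to 57uM sulphaphenazole.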

[18] = qHTS Assay for Identification of Small Molecule Agonists for Hypoxia Response Element Signaling Pathway (AID 914; active = well fitted activation curve with a large enough effect in the signal ratio, with a control signal flat, not every such curve was filed as active; the % refers to the signal ratio; also: % of control where 0% means no effect); conditions: ME-180 (cervical carcinoma) HRE-bla reporter, beta-lactamase ratio, CoCl2, 17 h; activation: stronger effect = higher value
In short: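 Compounds in a titration series were added to ME-180 reporter cells alongside an EC50 level of CoCl2. After 17 hours, beta-lactamase activity was read as the 460nm/530nm emission ratio of CCF4, giving AC50 values.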

[19] = target: Cytochrome P450 3A4 (Homo sapiens) (UniProt P08684); assay: qHTS Assay for Inhibitors and Substrates of Cytochrome P450 3A4 (AID 884); conditions: recombinant CYP3A4, Luciferin-PPXE luminescence; series mostly up to 57.1 µM; also: potency is read from the fitted curve at half-maximal effect; nearly all actives have a fitted effect of over 50% in size
In short: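 20 nM human CYP3A4 with 25 uM Luciferin-PPXE (at KM) in 200 mM KPO4, preincubated 10 min with compound; NADPH regeneration started a 60 min RT reaction. Luciferin detected by luminescence, normalized to 57 uM ketoconazole as full inhibition.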

[20] = measured here: cell count channel max response
[21] = measured here: lipid channel max response

CN(C)Cc1ccccc1-c1nc(N2CCOCC2)c2ccccc2n1
Potency [1]: > 11.4 µM (inactive)
activity change, negative = inhibition [2]: 25.9% (inactive)
Potency [3]: 20 µM (active)
activity change, negative = inhibition [4]: -1.63% (inactive)
activity, negative = inhibition [5]: 27.7% (inactive)
Potency [6]: > 46 µM (inactive)
Potency [7]: > 46 µM (inactive)
outcome [8]: inactive
Potency [9]: inactive
outcome [10]: inactive
outcome [11]: inactive
activity change, negative = inhibition [12]: 5.13% (inactive)
max response [12, 20]: 11.7%
max response [12, 21]: 18.4%
Potency [13]: inactive
Potency [14]: inactive

COc1cccc(-c2ccc3ncnc(NC4CCNCC4)c3c2)c1
Potency [1]: > 11.4 µM (inactive)
activity change, negative = inhibition [2]: 2.29% (inactive)
Potency [3]: 20 µM (active)
activity change, negative = inhibition [4]: 13.6% (inactive)
activity, negative = inhibition [5]: -1.25% (inactive)
Potency [6]: > 46 µM (inactive)
Potency [7]: > 46 µM (inactive)
outcome [8]: inactive
Potency [15]: inactive
Potency [9]: inactive
Potency [16]: 6.31 µM (active)
outcome [10]: inactive
outcome [11]: inactive
activity change, negative = inhibition [12]: 7.49% (inactive)
max response [12, 20]: -3.29%
max response [12, 21]: 2.37%
Potency [14]: inactive

CNc1nc(-c2ccccc2Cl)nc2ccccc12
Potency [1]: 5.87 µM (active)
activity change, negative = inhibition [2]: -4.05% (inactive)
Potency [3]: 0.126 µM (active)
activity change, negative = inhibition [4]: 12.6% (inactive)
activity, negative = inhibition [5]: -8.45% (inactive)
Potency [6]: > 46 µM (inactive)
Potency [7]: > 46 µM (inactive)
outcome [8]: inactive
Potency [15]: inactive
activity change, negative = inhibition [17]: 75.1% [at 2.29 µM] (inactive)
Potency [9]: inactive
outcome [10]: inactive
activation [18]: 11.6% (inactive)
outcome [11]: inactive
activity change, negative = inhibition [12]: 5.07% (inactive)
max response [12, 20]: -3.59%
max response [12, 21]: -2.38%
Potency [14]: inactive

COc1ncc2ncc(=O)n(Cc3cccs3)c2n1
Potency [1]: > 11.4 µM (inactive)
activity change, negative = inhibition [2]: 1.19% (inactive)
Potency [3]: 10 µM (active)
activity change, negative = inhibition [4]: -2.85% (inactive)
activity, negative = inhibition [5]: -3.48% (inactive)
Potency [6]: > 9.22 µM (inactive)
Potency [7]: > 46 µM (inactive)
outcome [8]: inactive
Potency [9]: inactive
activity change, negative = inhibition [12]: 4.1% (inactive)
max response [12, 20]: 9.65%
max response [12, 21]: 19.6%
Potency [14]: inactive

CC(=O)NCCNc1nc(-c2ccccc2Cl)nc2ccccc12
Potency [1]: > 11.4 µM (inactive)
activity change, negative = inhibition [2]: 22.6% (inactive)
Potency [3]: 7.94 µM (active)
activity change, negative = inhibition [4]: -5.34% (inactive)
activity, negative = inhibition [5]: -10.3% (inactive)
Potency [6]: > 46 µM (inactive)
Potency [7]: > 46 µM (inactive)
outcome [8]: inactive
Potency [15]: inactive
Potency [9]: inactive
Potency [16]: 3.98 µM (active)
outcome [10]: inactive
activation [18]: 19.9% (inactive)
outcome [11]: inactive
activity change, negative = inhibition [12]: 8.12% (inactive)
max response [12, 20]: 11.5%
max response [12, 21]: 20.7%
Potency [14]: inactive

Cn1c(=O)cnc2cnc(Oc3ccccc3)nc21
Potency [1]: > 11.4 µM (inactive)
activity change, negative = inhibition [2]: 5.77% (inactive)
Potency [3]: 10 µM (active)
activity change, negative = inhibition [4]: 4.94% (inactive)
activity, negative = inhibition [5]: -3.04% (inactive)
Potency [6]: > 9.22 µM (inactive)
Potency [7]: > 46 µM (inactive)
outcome [8]: inactive
Potency [15]: inactive
activity change, negative = inhibition [12]: 3.92% (inactive)
max response [12, 20]: 18.8%
max response [12, 21]: 25.3%
Potency [14]: inactive

CN(C)c1ccc(-c2cc(-n3ccnc3)ncn2)cc1
Potency [1]: > 11.4 µM (inactive)
activity change, negative = inhibition [2]: 2.17% (inactive)
Potency [3]: 0.158 µM (active)
activity change, negative = inhibition [4]: 9.75% (inactive)
activity, negative = inhibition [5]: 15.9% (inactive)
Potency [6]: > 46 µM (inactive)
Potency [7]: > 46 µM (inactive)
outcome [8]: inactive
Potency [15]: inactive
Potency [19]: 0.0631 µM (active)
Potency [9]: inactive
Potency [16]: 7.94 µM (active)
outcome [10]: inactive
outcome [11]: inactive
activity change, negative = inhibition [12]: 9.39% (inactive)
max response [12, 20]: 11.3%
max response [12, 21]: 23%
Potency [14]: inactive
